The supplement of paper PMC12297408
Where “and” joins values, the source holds several entries; their conditions need not be identical. Equal entries are not always repeated. Structures can show the parent of a compound that is named as a salt. Unmarked numbers belong to inactive results.

Test system: Plasmodium falciparum NF54/iGP1_RE9H ulg8 stage V gametocytes
Test: gametocyte viability (luciferase signal relative to DMSO control) (% of DMSO control); higher = less gametocytocidal activity, active = 50 or less
Settings: exposure time: 72 h
Procedure, shortened: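 Compounds from 10 mM DMSO stocks were spotted at nanolitre scale into 96-well plates, and day-12 stage V NF54/iGP1_RE9Hulg8 gametocytes (~2.5% gametocytemia, 3% hematocrit; medium with 0.5% Albumax II) were added to reach 10 µM or 1 µM, one well per concentration. The plates were kept at 37 °C for 72 h. Luminescence was then read on an IVIS Lumina II after mixing 90 µl of culture with 10 µl D-luciferin (30 mg/ml). Viability values are relative to the plate's mean DMSO vehicle signal.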

Row | SMILES | gametocyte viability (concentration: 1 µM) | gametocyte viability (concentration: 10 µM)
1 | COc1ccc(S(=O)(=O)N(CCO)c2ccccc2CN(C)CC=Cc2ccc(Cl)cc2)cc1 | 112 | 102
2 | O=C1c2ccccc2-c2n[nH]c3cccc1c23 | 95.3 and 98.9 | 90.5 and 106
3 | COc1cc2ncc(-c3ccccc3)nc2cc1OC | 99.5 | 91.9
4 | O=C(O)c1cc(NCc2cc(O)ccc2O)ccc1O [2-Hydroxy-5-(2,5-dihydroxybenzylamino)benzoic acid] | 103 | 109
5 | CC(C)n1nc(-c2cc3cc(O)ccc3[nH]2)c2c(N)ncnc21 | 105 | 103
6 | CN1CC[C@H](c2c(O)cc(O)c3c(=O)cc(-c4ccccc4Cl)oc23)[C@H](O)C1 [Flavopiridol hydrochloride] | 106 | 111
7 | Cn1cnc2nc(NCCO)nc(NCc3ccccc3)c21 [Iso-olomoucine] | 95 | 102
8 | NC(N)=NCCNS(=O)(=O)c1cccc2cnccc12 | 107 | 107
9 | COc1ccc2c3n(c(=NC(=O)c4cccnc4)nc2c1OC)CCN3 | 94.4 | 101
10 | Nc1nc2ncnc-2c[nH]1 [2-Aminopurine] | 97.6 | 103
11 | CC(C)c1cc(/C=C(\C#N)C(=O)NCCCc2ccccc2)cc(C(C)C)c1O | 99.4 | 97.2
12 | CC(=O)Nc1nc(C)c(-c2ccc(Cl)c(S(=O)(=O)NCCO)c2)s1 | 81.5 | 13.6 (active)
13 | Cc1ccc(-c2nn(C(C)(C)C)c3ncnc(N)c23)cc1 | 103 | 105
14 | Cc1ccc(Nc2nccc(N(C)c3ccc4c(C)n(C)nc4c3)n2)cc1S(N)(=O)=O [Pazopanib HCl] | 98 | 109
15 | CC(C)c1cnc(NC(=O)Cc2ccccc2)s1 | 94.5 | 92
16 | N=C(N)NC(=N)NCCc1ccccc1 [Phenformin hydrochloride] | 99.9 | 111
17 | N#C/C(=C\c1cc(Cl)cc(Cl)c1)c1cccnc1 | 98.1 | 101
18 | CN1CC[C@H](c2c(O)cc(O)c3c(=O)cc(-c4ccccc4Cl)oc23)[C@H](O)C1 [Flavopiridol (Alvocidib)] | 99.8 | 122
19 | CC(=O)c1c(C)c2cnc(Nc3ccc(N4CCNCC4)cn3)nc2n(C2CCCC2)c1=O | 98 | 103
20 | Nc1nccc(Oc2ccc(NC(=O)c3c[nH]cc(-c4ccc(F)cc4)c3=O)cc2F)c1Cl | 102 | 114
21 | CCOc1cc2ncc(C#N)c(Nc3ccc(F)c(Cl)c3)c2cc1NC(=O)/C=C/CN(C)C [Pelitinib (EKB-569)] | 85.3 | 99.8

Row | SMILES | gametocyte viability (concentration: 1 µM) | gametocyte viability (concentration: 10 µM)
22 | Cc1[nH]nc2ccc(-c3cncc(OC[C@@H](N)Cc4ccccc4)c3)cc12 | 101 | 104
23 | NC(=O)c1ccc(N(C(N)=O)c2c(F)cccc2F)nc1-c1ccc(F)cc1F | 99.2 | 103
24 | Oc1ccc(-c2nc(-c3ccc(F)cc3)c(-c3ccncc3)[nH]2)cc1 | 112 and 117 | 115 and 132
25 | CC(C)(C)Cn1c(N)nc2ccc(-c3[nH]c(C(C)(C)C)nc3-c3ccc(F)cc3)nc21 | 97.8 | 105
26 | COc1cc(Nc2ncc3c(n2)-c2ccc(Cl)cc2C(c2c(F)cccc2OC)=NC3)ccc1C(=O)O [MLN8237 (Alisertib)] | 95 | 94.6
27 | Cn1cnc(-c2cc3nccc(Oc4ccc(NC(=S)NC(=O)Cc5ccccc5)cc4F)c3s2)c1 | 90.2 | 93.5
28 | COc1cc2/c(=N/c3ccc(Br)cc3F)nc[nH]c2cc1OCC1CCN(C)CC1 [Vandetanib (Zactima)] | 88.8 | 108
29 | Cc1c(NC(=O)OC[C@@H]2COCCN2)cn2ncnc(Nc3ccc4c(cnn4Cc4cccc(F)c4)c3)c12 | 85.8 | 96
30 | Cc1cn(-c2cc(NC(=O)c3ccc(C)c(Nc4nccc(-c5cccnc5)n4)c3)cc(C(F)(F)F)c2)cn1 [Nilotinib (AMN-107)] | 111 | 107
31 | N#C/C(=C\c1ccc(O)c(O)c1)C(N)=O | 93.5 | 98
32 | COc1cc(OC)c(/C=C/S(=O)(=O)Cc2ccc(OC)c(NCC(=O)O)c2)c(OC)c1 | 93.4 | 101
33 | O=c1c(O)c(-c2ccc(O)c(O)c2)oc2cc(O)cc(O)c12 [Quercetin·2H2O] | 102 | 95.8
34 | CCN(CCO)CCCOc1ccc2c(Nc3cc(CC(=O)Nc4cccc(F)c4)[nH]n3)ncnc2c1 [Barasertib (AZD1152-HQPA)] | 104 | 93.1
35 | CCN(CC)CCNC(=O)c1c(C)[nH]c(/C=C2\C(=O)Nc3ccc(F)cc32)c1C [Sunitinib Malate (Sutent)] | 102 | 80.7
36 | Cc1cccc(-c2[nH]c(C(C)(C)C)nc2-c2ccc3nccnc3c2)n1 | 94.4 | 91.7
37 | c1ccc2c(-c3cnn4cc(-c5ccc(N6CCNCC6)cc5)cnc34)ccnc2c1 | 106 | 73.3
38 | CC1CNCCN1S(=O)(=O)c1cccc2cnccc12 (configuration not stated) | 97.5 | 97.9
39 | N#CC1(c2ccc(NC(=O)c3cccnc3NCc3ccncc3)cc2)CCCC1 [Apatinib (YN968D1)] | 96 | 95.4
40 | O=C(O)c1ccc(Nc2ncc3c(n2)-c2ccc(Cl)cc2C(c2c(F)cccc2F)=NC3)cc1 | 102 | 103
41 | CN(C)C1CCN(C(=O)c2ccc(NC(=O)Nc3ccc(-c4nc(N5CCOCC5)nc(N5CCOCC5)n4)cc3)cc2)CC1 | 102 | 107
42 | O=C1Nc2ccc(I)cc2/C1=C/c1cc(Br)c(O)c(Br)c1 | 92.1 | 90.5

Row | SMILES | gametocyte viability (concentration: 1 µM) | gametocyte viability (concentration: 10 µM)
43 | COCc1cc(O)c(O)c(O)c1-c1c(COC)cc(O)c(O)c1O | 104 | 92.3
44 | O=S(=O)(NCCNC/C=C/c1ccc(Br)cc1)c1cccc2cnccc12 | 99 | 93.1
45 | CS(=O)(=O)N1CCN(Cc2cc3nc(-c4cccc5[nH]ncc45)nc(N4CCOCC4)c3s2)CC1 | 97.2 | 108
46 | CO[C@H]1C[C@@H]2CC[C@@H](C)[C@@](O)(O2)C(=O)C(=O)N2CCCC[C@H]2C(=O)O[C@H]([C@H](C)C[C@@H]2CC[C@@H](OCCO)[C@H](OC)C2)CC(=O)[C@H](C)/C=C(\C)[C@@H](O)[C@@H](OC)C(=O)[C@H](C)C[C@H](C)/C=C/C=C/C=C/1C [Everolimus (RAD001)] | 91 | 94.2
47 | CNC(=O)c1cc(Oc2ccc(NC(=O)Nc3ccc(Cl)c(C(F)(F)F)c3)cc2)ccn1 [Sorafenib (Nexavar)] | 114 | 115
48 | C[C@@H](N)[C@H]1CC[C@H](C(=O)Nc2ccncc2)CC1 | 107 and 110 | 107 and 111
49 | O=Nc1c(-c2c(O)[nH]c3ccccc23)[nH]c2ccccc12 [Indirubin-3'-monooxime] | 90.1 | 86.8
50 | CC[C@@H]1C(=O)N(C)c2cnc(Nc3ccc(C(=O)N[C@H]4CC[C@H](N5CCN(CC6CC6)CC5)CC4)cc3OC)nc2N1C(C)C [BI6727 (Volasertib)] | 84.9 | 61.9
51 | CC(C)CC(=O)Nc1n[nH]c2c1CN(C(=O)C1CCN(C)CC1)C2(C)C | 96.4 | 110
52 | O=c1cc(N2CCOCC2)oc2c(-c3ccccc3)cccc12 | 105 and 79.5 | 103 and 92
53 | O=C1C(c2c(O)[nH]c3ccccc23)=Nc2ccccc21 [Indirubin] | 104 and 100 | 113 and 97.3
54 | COc1cc(Nc2ncc(F)c(Nc3ccc4c(n3)NC(=O)C(C)(C)O4)n2)cc(OC)c1OC | 99.8 | 104
55 | COc1cc(N2CCC(N3CCN(C)CC3)CC2)ccc1Nc1ncc(Cl)c(Nc2ccccc2S(=O)(=O)C(C)C)n1 | 73.9 | 41.9 (active)
56 | COc1cc(Nc2c(C#N)cnc3cc(OCCCN4CCN(C)CC4)c(OC)cc23)c(Cl)cc1Cl [Bosutinib (SKI-606)] | 86.4 | 98.1
57 | C=CC(=O)Nc1cccc(Oc2nc(Nc3ccc(N4CCN(C)CC4)cc3)ncc2Cl)c1 | 103 | 72.5
58 | CN(C)C/C=C/C(=O)Nc1cc2c(Nc3ccc(F)c(Cl)c3)ncnc2cc1O[C@H]1CCOC1 [Afatinib (BIBW2992)] | 92 | 93.5
59 | O=S(=O)(c1cccc2cnccc12)N1CCCNCC1 | 101 | 110
60 | O=c1cc(-c2cccc3c2Sc2ccccc2S3)oc(N2CCOCC2)c1 | 110 | 107
61 | Cn1cnc2c(F)c(Nc3ccc(Br)cc3Cl)c(C(=O)NOCCO)cc21 [AZD6244 (Selumetinib)] | 102 | 105
